From PubChem BioAssay (NCI) come the findings set out here.

Compounds without any hit were thinned out: in the full panel of roughly 79,000, 15% have a hit. Values without a mark were called inactive. The source made the active and inactive calls. Cut-off read from the data, not from the text of the source: active = growth inhibition above about 70%; inactive = the rest.

This experiment is described as follows: NCI Yeast Anticancer Drug Screen. Data for the mlh1 rad18 strain (AID 175). The conditions noted are these: S. cerevisiae mlh1 rad18 strain growth inhibition; at 50.0 µM; active compounds read high. In outline:
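Read-out is yeast growth inhibition, calculated against vehicle-only controls. The compound was applied to a strain engineered with DNA damage repair alterations.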
In the case of `Cc1cn(C)c2c1-c1c(cnn1-c1ccccc1)CC2`, the growth inhibition is 23.4%. For `C[n+]1nc2ccccc2c(=Nc2ccccc2[N+](=O)[O-])[n-]1` the value was -1.65%. As for `O=S(=O)(c1ccccc1)N1CCCCC1`, the figure is 25.6%; as for `CCN(CC)Cc1cc(Nc2nc(/C=C/c3ccccc3)nc3ccccc23)ccc1O`, -14.6%.

As to `S=C1N=C2c3ccccc3C2C(=S)S1` (stereo not given), the growth inhibition is -7.25%. For `O=Cc1c2cnc(c1O)CSCCCCSC2` the value was -1.8%; for `NC(=O)c1csc(NC2OC(CO)C(O)C(O)C2O)n1` (stereo not given), -0.05%; for `O=[N+]([O-])c1ccc(N=Nc2c(O)[nH]c3ccc(Br)cc23)c([N+](=O)[O-])c1`, 5.5%. For `CCN(CC)Cc1cc(N)cc(N=Nc2ccc3c(c2)c2ccccc2n3CC)c1O` the value was 17.9%; for `O=C(Nc1cccnc1)c1ccc([N+](=O)[O-])s1`, 16.1%.

On to `CC1=NN(c2nc(N)nc(CCl)n2)CC1`, for which the growth inhibition is -29.2%. For `Clc1cc(Cl)c2ccc3c(Cl)cc(Cl)c4ccc1c2c43` the value was -20.6%. For `CC(C)CCCC(C)C1CCC2C(CC(=O)O)C(C3(C)CCC(O)CC3=O)CCC2(C)C1` (stereo not given) the value was 33%. As for `[Cl][Pt+2][Cl].[NH-]c1ccccc1F.[NH-]c1ccccc1F`, the figure is 34.4%; as for `COc1cc([N+](=O)[O-])ccc1NC(=O)C(Br)C(Br)C(=O)O` (stereo not given), 16.4%. Take `Cc1cccc(C=NC23CC4CC(CC(C4)C2)C3)c1`: the growth inhibition was -43.3%. For `CC[P+](C)(Cc1ccccc1)c1ccccc1` (stereo not given) the value was 21.3%; for `CC(C)N=C(c1ccccc1)N(O)c1ccccc1`, 5.05%.

For `Cc1cccc(N=Nc2c(C)nc(N)nc2C)c1C`, the growth inhibition is 6.75%.

Turning to `COc1ccc(NC(=O)N2CC3CCN2CC3)cc1`, the growth inhibition was -16.2%. As for `Cn1c(=O)c2c(nc(OCC[N+](C)(C)C)n2C)n(C)c1=O`, the growth inhibition is 2.45%. As for `CCCNC(=O)c1cccc2c1-c1ccccc1C2=O`, the figure is -1.45%. `CN(C)CCC1(C2=CCCC2)CC/C(=C\c2ccc3c(c2)OCO3)C1=O` (stereo not given): the growth inhibition is 17.5%. As for `C/C(CCc1cnc2ccccc2c1)=N/NC(N)=O`, the figure is 95.6% (active); as for `C=C[C@@]1(C)CC2CC[C@]3(C)C(C)=CC(=O)CC3[C@]2(C)CC1O` (stereo not given in full), 10.4%.

On to `Cc1cc2c(c3oc(C4(C)OC4C4OC4C)cc(=O)c13)C(=O)c1c(O)c(C3CC(C)(N(C)C)C(O)C(C)O3)cc(C3CC(N(C)C)C(O)C(C)O3)c1C2=O` (stereo not given), for which the growth inhibition is 87.5% (active). As for `Cc1nc(NS(=O)(=O)c2ccc(N)cc2)nc(C)c1Br`, the figure is -15.1%; as for `N#C/C(=C\c1ccc2c(c1)OCO2)C(=O)N/N=C/c1ccc2c(c1)OCO2`, 2.95%. Turning to `Fc1ccc(NC(=S)Nc2ccccn2)cc1`, the growth inhibition is 19.9%.

For `OCC(O)C(O)C(O)CN=Cc1ccccc1O` (stereo not given), the growth inhibition is 12.3%.

For the compound `Clc1ccc(/C=C2\c3ccccc3-c3nc4ccccc4nc32)cc1`, the growth inhibition is -21.9%.

As for `CN1C(=O)N/C(=C\c2ccc(S(=O)(=O)N/N=C\C(O)C(O)C(O)CO)cc2)C1=O` (stereo not given), the growth inhibition is -35%. For `O=C(O)Cc1ccc(-c2ccccc2)cc1` the value was 25.4%; for `CCOC(=O)C1C(C)=CC(=O)CC1C` (stereo not given), 4.45%. `N#Cc1c(-c2ccccc2)cc(-c2cccs2)c(C#N)c1N`: the growth inhibition was 21.1%. On to `CCc1ccc2[nH]nc(CCC(=O)O)c(=O)c2c1`, for which the growth inhibition was -7.05%.

As for `CCN(CC)C(=S)SCCC(N)=O`, the growth inhibition is -0.65%. For the compound `CCCCNC(=S)SSSSC(=S)NCCCC`, the growth inhibition was -7.55%. Consider `CC1=NN(C(=O)CC(=O)Nc2ccccc2C)C(=O)C1N=Nc1ccc(S(=O)(=O)c2ccc(N=NC3C(=O)N(C(=O)CC(=O)Nc4ccccc4C)N=C3C)cc2)cc1` (stereo not given), for which the growth inhibition is 1.35%. As to `Cc1ccc(-n2cc(-c3ccc(Cl)cc3)c3c2N=CN2NC(c4ccco4)=NC32)cc1` (stereo not given), the growth inhibition is -15.3%.
